Source: the supplement of paper PMC4962491
± gives the standard deviation of the averaged measurements.

Tested on: FaDu
Test: mitochondrial oxygen consumption rate normalised to cell number, Z score vs plate DMSO wells; higher = higher oxygen consumption (negative = OCR reduction)
Conditions: treatment time 24 h, assay medium: 5 mM glucose, 5 mM pyruvate, 4 mM glutamine
Experimental: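 Secondary screen: FaDu cells were incubated 24 h with the top 130 primary hits at 0.08, 0.4, 2 or 10 uM. Mitochondrial-specific OCR (basal minus antimycin A) was measured on a Seahorse XF96 in medium with 5 mM glucose, 5 mM pyruvate and 4 mM glutamine and normalised to Hoechst cell number. OCR score = (OCR - mean of plate DMSO wells) / SD of plate DMSO wells. Three repeats.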
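Note: compound exposure in DMEM (4 mM L-glutamine, 5 mM glucose), antimycin A injected at 2 µM after the basal reading and its residual OCR subtracted from basal.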

SMILES	mitochondrial oxygen consumption rate normalised (0.08 µM)	mitochondrial oxygen consumption rate normalised (0.4 µM)	mitochondrial oxygen consumption rate normalised (2 µM)	mitochondrial oxygen consumption rate normalised (10 µM)
N=C(NCCCCCCNC(=N)NC(=N)Nc1ccc(Cl)cc1)NC(=N)Nc1ccc(Cl)cc1	0.00962 ± 0.9	1.64 ± 0.46	-0.184 ± 0.7	-7.98 ± 0.44
C=CC1=C(C)c2cc3[nH]c(cc4nc(cc5[nH]c(cc1n2)c(C)c5CCC(=O)O)C(CCC(=O)O)=C4C)c(C)c3C=C	0.0776 ± 2.3	1.29 ± 2	0.447 ± 0.95	-1.43 ± 1.3
N=C(N)c1ccc(OCCCCCOc2ccc(C(=N)N)cc2)cc1	0.754 ± 1.1	-0.0335 ± 0.92	-2.03 ± 2.2	-6.65 ± 1.6
CCCCCCCCCCCCCCCCCCCCCCO	0.402 ± 1.5	0.592 ± 1.3	0.538 ± 0.35	-0.999 ± 1.9
Cc1cc(C2CCCCC2)n(O)c(=O)c1	-0.736 ± 1.4	1.35 ± 1	-3.51 ± 0.86	-3.81 ± 1.9
CC[C@@]1(O)C(=O)OCc2c1cc1n(c2=O)Cc2cc3c(CN(C)C)c(O)ccc3nc2-1 [Topotecan]	-0.916 ± 1.4	0.308 ± 0.26	–	0.664 ± 1.4
CCCCC(CC)CN=C(N)N=C(N)NCCCCCCNC(N)=NC(N)=NCC(CC)CCCC (centres undefined)	-1.69 ± 0.36	1.12 ± 0.29	-0.611 ± 2	-10.4 ± 0.54
CO[C@H]1C[C@H](O[C@H]2[C@H](C)O[C@@H](O[C@@H]3/C(C)=C/C[C@@H]4C[C@@H](C[C@]5(C=C[C@H](C)[C@@H](C6CCCCC6)O5)O4)OC(=O)[C@@H]4C=C(C)[C@@H](O)[C@H]5OC/C(=C\C=C\[C@@H]3C)[C@]54O)C[C@@H]2OC)O[C@@H](C)[C@@H]1O	0.113 ± 1.2	1.33 ± 0.39	-0.504 ± 1.2	-2.82 ± 1.1
CCCCCC(=O)O[C@]1(C(C)=O)CC[C@H]2[C@@H]3CCC4=CC(=O)CC[C@]4(C)[C@H]3CC[C@@]21C	0.448 ± 1.4	0.998 ± 0.5	0.00301 ± 1.9	-3.48 ± 1.8
CC(C)OC(=O)C(C)(C)Oc1ccc(C(=O)c2ccc(Cl)cc2)cc1	-0.014 ± 0.66	1.08 ± 0.7	0.455 ± 1.1	-2.82 ± 2.6
